Assay [1] concerns Staphylococcus aureus Sa2 (MRSA, cystic fibrosis isolate). Kind of assay: growth reduction vs untreated control (OD550); higher = stronger antibacterial activity. As to conditions: 0.1 mM; 24 h. The method, then: (§1)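 Single-dose screen of the MedChem Express Drug Repurposing Library (0.1 mM, 1% DMSO) against planktonic MRSA S. aureus Sa2 (CF isolate) in TSB in 96-well plates, 37 °C aerobic, 24 h. Assays were run in triplicate and repeated twice.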

Assay [2] shares this test system. Put plainly: growth reduction vs untreated control (viable cell count); higher = stronger antibacterial activity; extreme values may be limits of the assay. Particulars: 0.1 mM; 24 h. The protocol:
as §1

Structures can show the parent of a compound that is named as a salt.

Turning to `COc1cc(NS(C)(=O)=O)ccc1Nc1c2ccccc2nc2ccccc12` [Amsacrine (hydrochloride)], the growth reduction in assay [1] was determined as 93.4%; in assay [2] it was 100%.
With `CN[C@H]1CC[C@@H](c2ccc(Cl)c(Cl)c2)c2ccccc21` [Sertraline (hydrochloride)], the growth reduction in assay [1] and in assay [2] was 100% throughout.
Regarding `COc1cc(C(=O)NS(=O)(=O)c2ccccc2C)ccc1Cc1cn(C)c2ccc(NC(=O)OC3CCCC3)cc12` [Zafirlukast], the growth reduction in assay [1] and in assay [2] was 100% in each case.
As for `CCC(c1ccccc1)c1c(O)c2ccccc2oc1=O` (stereo not drawn) [Phenprocoumon], the growth reduction in assay [1] was determined as 94.6%; in assay [2], 95%.
On the same counts, the results for `COCCNCc1ccc(-c2cc3nccc(Oc4ccc(NC(=O)C5(C(=O)Nc6ccc(F)cc6)CC5)cc4F)c3s2)nc1` [Sitravatinib] are 100% and 100%.
As for `COc1ccc2c(c1OCc1ccccc1)C[C@@H](C(=O)O)N(C(=O)C(c1ccccc1)c1ccccc1)C2` [Olodanrigan], the figures for the growth reduction in assay [1] and in assay [2] were 95.1% and 100%, respectively.
In the same order, the values of `Cc1cccc(/C=N/Nc2cc(N3CCOCC3)nc(OCCc3ccccn3)n2)c1` [Apilimod (mesylate)] are 97.4% and 93%.
In the same order, the values of `O=C(O)Cc1ccccc1Nc1c(Cl)cccc1Cl` [Diclofenac (diethylamine)] are 100% and 100%.
On the same counts, the results for `COc1cc2c(cc1Cc1cccc(Cl)c1F)c(=O)c(C(=O)O)cn2[C@H](CO)C(C)C` [Elvitegravir] are 100% and 100%.
Consider `Clc1ccc(CCC(Cn2ccnc2)Sc2c(Cl)cccc2Cl)cc1` (stereo not drawn) [Butoconazole (nitrate)], for which the growth reduction in assay [1] and in assay [2] was 100% in each case.
As to `O=c1[nH]cnc2c1cnn2[C@@H]1O[C@H](CO)[C@@H](O)[C@H]1O` [Allopurinol riboside], the growth reduction in assay [1] turned out to be 99.9%; in assay [2] it was 100%.
In the same order, the values of `CSc1ccc2c(c1)N(CCC1CCCCN1C)c1ccccc1S2` (stereo not drawn) [Thioridazine (hydrochloride)] are 100% and 100%.
On the same counts, the results for `O=C(O)Cc1ccccc1Nc1c(Cl)cccc1Cl` [Diclofenac] are 100% and 100%.
In the same order, the values of `O=C1[C@H](CC[C@H](O)c2ccc(F)cc2)[C@@H](c2ccc(O)cc2)N1c1ccc(F)cc1` [Ezetimibe] are 91.7% and 91%.
In the case of `CC(=O)OC[C@H]1O[C@@H]([S-])[C@H](OC(C)=O)[C@@H](OC(C)=O)[C@@H]1OC(C)=O.CCP(CC)CC.[Au+]` [Auranofin], the growth reduction in assay [1] was found to be 99.9%; in assay [2] it was 100%.
Consider `CCCSc1nc(N[C@@H]2C[C@H]2c2ccc(F)c(F)c2)c2nnn([C@@H]3C[C@H](OCCO)[C@@H](O)[C@H]3O)c2n1` [Ticagrelor], for which the growth reduction in assay [1] was determined as 100%; in assay [2] it was 98%.
Consider `CC(C)(C)c1nc(-c2cccc(NS(=O)(=O)c3c(F)cccc3F)c2F)c(-c2ccnc(N)n2)s1` [Dabrafenib (Mesylate)], for which the growth reduction in assay [1] is 98.3%; in assay [2] it was 90%.
With `CS(=O)(=O)c1ccc([C@@H](O)[C@@H](CF)NC(=O)C(Cl)Cl)cc1` [Florfenicol], the growth reduction in assay [1] and in assay [2] was 100% each time.
On to `CCc1cc(F)c2nc(N3CCC(NC4CCOCC4)CC3)c(-c3nc(C)no3)c(C)c2c1`, for which the results for the growth reduction in assay [1] and in assay [2] were 100% and 93%, respectively.
On the same counts, the results for `Cc1ccc(-c2c(C(=O)CCl)n(CCCO)c3ncnc(N)c23)cc1` are 99.8% and 100%.
Take `Cc1cc2c(F)c(Oc3ncnn4cc(OC[C@@H](C)OC(=O)[C@H](C)N)c(C)c34)ccc2[nH]1` [Brivanib (alaninate)]: the growth reduction in assay [1] and in assay [2] was 100% each time.
As for `O=C(O)Cc1cc(I)c(Oc2ccc(O)c(I)c2)c(I)c1` [Tiratricol], the growth reduction in assay [1] and in assay [2] was 100% throughout.
As to `Cc1cc(Nc2ncc(Cl)c(Nc3ccccc3S(=O)(=O)C(C)C)n2)c(OC(C)C)cc1C1CCNCC1` [Ceritinib dihydrochloride], the growth reduction in assay [1] and in assay [2] was 100% throughout.
Consider `CCCCc1oc2ccc(NS(C)(=O)=O)cc2c1C(=O)c1ccc(OCCCN(CCCC)CCCC)cc1` [Dronedarone], for which the figures for the growth reduction in assay [1] and in assay [2] were 96.5% and 100%, respectively.
In the same order, the values of `Cc1ccc(C(=O)Nc2ccc(CN3CCN(C)CC3)c(C(F)(F)F)c2)cc1C#Cc1cnc2cccnn12` [Ponatinib] are 100% and 95%.
On the same counts, the results for `CCCc1nc2c(C)cc(-c3nc4ccccc4n3C)cc2n1Cc1ccc(-c2ccccc2C(=O)O)cc1` [Telmisartan] are 91.8% and 100%.
In the same order, the values of `Cc1ccc(-c2cc(C(F)(F)F)nn2-c2ccc(S(N)(=O)=O)cc2)cc1` [Celecoxib] are 95.6% and 90%.
As for `Cc1ccc(C(=O)N(CCCN)[C@@H](c2oc3cc(Cl)ccc3c(=O)c2Cc2ccccc2)C(C)C)cc1`, the growth reduction in assay [1] and in assay [2] was 100% each time.
Regarding `Cc1c(Cl)c(C)[n+]([O-])c(Cl)c1-c1noc(-c2cc(O)c(O)c([N+](=O)[O-])c2)n1` [Opicapone], the growth reduction in assay [1] came out at 99.2%; in assay [2] it was 100%.
In the case of `CC(=O)O[C@]1(C(C)=O)CC[C@H]2[C@@H]3C=C(C)C4=CC(=O)CC[C@]4(C)[C@H]3CC[C@@]21C` [Megestrol acetate], the results for the growth reduction in assay [1] and in assay [2] were 100% and 91%, respectively.
As to `Oc1c(Cl)cc(Cl)cc1Sc1cc(Cl)cc(Cl)c1O` [Bithionol], the growth reduction in assay [1] was determined as 99.2%; in assay [2], 100%.
On the same counts, the results for `CC(/C=C/C=C(\C)C(=O)O)=C\C=C\C=C(C)\C=C\C=C(/C)C(=O)O` [Transcrocetin meglumine salt] are 100% and 92%.
On the same counts, the results for `COc1cc2/c(=N/c3ccc(Br)cc3F)nc[nH]c2cc1OCC1CCN(C)CC1` [Vandetanib] are 100% and 100%.
On the same counts, the results for `NC1=NCC2c3ccccc3Cc3ccccc3N12` (stereo not drawn) [Epinastine] are 100% and 100%.
For `CC(C)(C)C#Cc1cc(N(C(=O)[C@H]2CC[C@H](C)CC2)[C@H]2CC[C@H](O)CC2)c(C(=O)O)s1` [Lomibuvir], the results for the growth reduction in assay [1] and in assay [2] were 91.1% and 95%, respectively.
On the same counts, the results for `CC(=O)Oc1cccc2c1C(=O)c1c(OC(C)=O)cc(C(=O)O)cc1C2=O` [Diacerein] are 93.4% and 100%.
On the same counts, the results for `COc1cccc(-c2ccc(NC(=O)C3=C(C(=O)O)CCC3)c(F)c2)c1` [Vidofludimus] are 93% and 99%.
In the same order, the values of `C=C[C@@H]1C[C@]1(NC(=O)[C@@H]1C[C@@H](Oc2ncc(OC)c3ccc(Cl)cc23)CN1C(=O)[C@@H](NC(=O)OC(C)(C)C)C(C)(C)C)C(=O)NS(=O)(=O)C1CC1` [Asunaprevir] are 100% and 100%.
Consider `CCN(CC)CCN(Cc1ccc(-c2ccc(C(F)(F)F)cc2)cc1)C(=O)Cn1c(SCc2ccc(F)cc2)nc(=O)c2c1CCC2` [Darapladib], for which the growth reduction in assay [1] and in assay [2] was 100% throughout.
In the case of `Nc1ccn([C@@H]2O[C@H](CO)[C@@H](O)C2(F)F)c(=O)n1` [Gemcitabine], the growth reduction in assay [1] and in assay [2] was 100% in each case.
For `CC(C)(C)c1ccc(C(O)CCCN2CCC(C(O)(c3ccccc3)c3ccccc3)CC2)cc1` (stereo not drawn) [Terfenadine], the growth reduction in assay [1] and in assay [2] was 100% throughout.
`O=C(NS(=O)(=O)c1ccc(Br)s1)c1ccc(Cl)cc1Cl` [Tasisulam]: the growth reduction in assay [1] and in assay [2] was 100% each time.
For the compound `OCCN1CCN(CC/C=C2/c3ccccc3Sc3ccc(Cl)cc32)CC1` [Zuclopenthixol], the growth reduction in assay [1] and in assay [2] was 100% in each case.
Take `CCN(C/C=C\c1ccc(C2CCCCC2)c(Cl)c1)C1CCCCC1`: the growth reduction came out at 100% in assay [1] and 99% in assay [2].
In the same order, the values of `C[C@H](CCC(=O)O)[C@H]1CC[C@H]2[C@@H]3CC[C@@H]4C[C@H](O)CC[C@]4(C)[C@H]3C[C@H](O)[C@]12C` [Deoxycholic acid] are 98.3% and 100%.
For the compound `CCN(CC)CCNC(=O)c1c(C)[nH]c(/C=C2\C(=O)Nc3ccc(-c4csc(-c5ccccc5)n4)cc32)c1C` [Amcasertib], the growth reduction in assay [1] and in assay [2] was 100% in each case.
`C[C@H]1Cc2c([nH]c3cc(Cl)c(F)cc23)[C@@]2(N1)C(=O)Nc1ccc(Cl)cc12` [Cipargamin]: the growth reduction in assay [1] and in assay [2] was 100% throughout.
As for `Cc1cc(C2CCCCC2)n(O)c(=O)c1` [Ciclopirox], the growth reduction was found to be 99.3% in assay [1] and 100% in assay [2].
In the same order, the values of `CC(C)(C)[C@@H]1NC(=O)O[C@@H]2CCC[C@H]2OC/C=C/C(F)(F)c2nc3ccccc3nc2O[C@@H]2C[C@@H](C(=O)N[C@]3(C(=O)NS(=O)(=O)C4(C)CC4)C[C@H]3C(F)F)N(C2)C1=O` [Glecaprevir] are 100% and 100%.
In the same order, the values of `CNCCC(Oc1ccc(C(F)(F)F)cc1)c1ccccc1` (stereo not drawn) [Fluoxetine (hydrochloride)] are 100% and 100%.
On the same counts, the results for `O=C1Nc2ccc(Cl)cc2[C@@](C#CC2CC2)(C(F)(F)F)O1` [Efavirenz] are 96.6% and 98%.
With `O=C(O)CCCc1cc2cc(Cl)ccc2n1S(=O)(=O)c1ccc2ncsc2c1` [Lanifibranor], the growth reduction in assay [1] stood at 99.1%; in assay [2], 99%.
In the same order, the values of `C=CC(N)CCC(=O)O` (stereo not drawn) [Vigabatrin (hydrochloride)] are 100% and 100%.
On the same counts, the results for `NC(=O)C1=C(O)[C@@]2(O)C(=O)C3=C(O)c4c(O)cccc4C[C@H]3C[C@H]2CC1=O` [Incyclinide] are 100% and 100%.
In the same order, the values of `Cn1cc(-c2ccncc2)c(-c2ccc(OCc3ccc4ccccc4n3)cc2)n1` [Mardepodect (hydrochloride)] are 100% and 97%.
With `O=C(Nc1ccc([N+](=O)[O-])cc1Cl)c1cc(Cl)ccc1O` [Niclosamide], the growth reduction in assay [1] was 99.8%; in assay [2], 100%.
In the same order, the values of `COc1cc(/C=C/c2ccc(O)cc2)cc(OC)c1` [Pterostilbene] are 99.9% and 100%.
In the same order, the values of `O=c1[nH]cc(F)c(=O)[nH]1` [5-Fluorouracil] are 97.1% and 100%.
In the same order, the values of `CCN(CC)CCOc1ccc(C(=C(Cl)c2ccccc2)c2ccccc2)cc1` [Clomiphene (citrate)] are 100% and 100%.
Regarding `C=C[C@@](C)(/C=C/c1ccc(O)cc1)CCC=C(C)C` [Bakuchiol], the growth reduction in assay [1] and in assay [2] was 100% throughout.
As to `O=[N+]([O-])c1ccc(O)c2ncccc12` [Nitroxoline], the results for the growth reduction in assay [1] and in assay [2] were 98.4% and 100%, respectively.
Take `OC1(c2ccc(Cl)c(C(F)(F)F)c2)CCN(CCCC(c2ccc(F)cc2)c2ccc(F)cc2)CC1` [Penfluridol]: the growth reduction in assay [1] and in assay [2] was 100% in each case.
Consider `CCC[C@H](Oc1cc(C)c(-n2cc(C(F)(F)F)cn2)c(C)c1)c1ccc(C(=O)NCCC(=O)O)cc1`, for which the growth reduction in assay [1] and in assay [2] was 100% in each case.
As for `Cc1ccc2c(=O)c3cccc(CC(=O)O)c3oc2c1C` [Vadimezan], the growth reduction in assay [1] and in assay [2] was 100% in each case.

The values are drawn from the supplement of paper PMC12024424.
